# Results from PubChem BioAssay (NCATS).
# Inconclusive results are not listed. Entries that show only a call come without a potency. Activity calls are given as the source filed them. Calls follow the shape of the dose curve; as a rule, active = well fitted inhibition curve with a large enough effect; inconclusive = small, poorly fitted or top-dose-only effect; inactive = no such curve, though single readings can be large or run the other way.
# Biological target: Nuclear receptor ROR-gamma (Homo sapiens) (UniProt P51449)
# Assay: qHTS assay for small molecule antagonists of the retinoid-related orphan receptor gamma (ROR-gamma) signaling pathway (AID 651802); also: nearly all actives have a fitted effect of over 60% in size
# Settings: ROR-gamma antagonist cell reporter assay; series mostly up to 92.2 µM
# Source text: National Center for Advancing Translational Sciences [NCATS]
# NIH Chemical Genomics Center [NCGC]
# National Institutes of Environmental Health Sciences [NIEHS]
# National Toxicology Program [NTP]
# Nuclear steroid hormone receptors are involved in many biological processes including inflammatory responses, cell proliferation, and apoptosis. Environmental factors or compounds disrupting these nuclear receptor pathways and gene expression may promote susceptibility to immunotoxicants and autoimmune diseases. One important group of these expression factors are the retinoid-related orphan receptors. To assess compounds that may interfere with the retinoid-related orphan receptor gamma (ROR-gamma) transcription factor, a cell-based luciferase assay was used.
# The CHO cell-based assay utilizes a TET-inducible ROR expression factor and ROR response element-LUC reporter gene. Reporter activity was induced using doxycycline and measured after 16hr incubation. Luminescence was read using Viewlux (PerkinElmer), where a decrease in reporter activity would show a decrease in luminescence.
# 1,000 cells in 4 uL/well were dispensed into white wall/solid bottom 1536-well plates using a Multidrop Combi (Thermo Scientific) dispenser. Following transfer of 23 nL compound or DMSO vehicle by a pin tool, the plates were treated with 1 ul doxycycline to induce reporter gene activity. After 16hr incubation at 37C and 5% CO2, 5uL one-glo (promega) was added to each plate and following 30 min incubation at room temperature, luminescence was quantified on a ViewLux (PerkinElmer) plate reader.
# Potency is read from the fitted curve at half-maximal effect.
# Chain of Nuclear receptor ROR-gamma (Homo sapiens) (P51449 whole entry, looked up): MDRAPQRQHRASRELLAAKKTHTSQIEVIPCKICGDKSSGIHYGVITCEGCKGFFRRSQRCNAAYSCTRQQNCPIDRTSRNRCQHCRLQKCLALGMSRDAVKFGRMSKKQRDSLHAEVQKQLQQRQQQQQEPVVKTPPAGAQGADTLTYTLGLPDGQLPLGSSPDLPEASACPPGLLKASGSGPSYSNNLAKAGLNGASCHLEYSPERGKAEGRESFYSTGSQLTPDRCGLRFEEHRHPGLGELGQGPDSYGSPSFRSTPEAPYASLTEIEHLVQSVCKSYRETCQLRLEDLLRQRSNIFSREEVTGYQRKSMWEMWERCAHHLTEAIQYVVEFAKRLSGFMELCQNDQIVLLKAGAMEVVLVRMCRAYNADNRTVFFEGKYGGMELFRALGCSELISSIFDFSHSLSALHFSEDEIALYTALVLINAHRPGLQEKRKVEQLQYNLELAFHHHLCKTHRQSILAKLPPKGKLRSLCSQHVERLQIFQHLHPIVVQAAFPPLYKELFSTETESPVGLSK
row,SMILES,Potency
1,NCCNCCNCCNCCN,inactive
2,Cc1c(O)cccc1C(=O)N[C@@H](CSc1ccccc1)[C@H](O)CN1C[C@H]2CCCC[C@H]2C[C@H]1C(=O)NC(C)(C)C,8.41 µM (active)
3,[Cl][In]([Cl])[Cl],inactive
4,CC1(C)[C@@H]2CC[C@@]1(C)C(=O)C2,inactive
5,CCCCCCCCCCCCOS(=O)(=O)O,inactive
6,CCCCOC(=O)c1ccc(O)cc1,inactive
7,COc1ccccc1O,inactive
8,CC12CCC(CC1)C(C)(C)O2,inactive
9,Cc1cc(CC(=O)O)n(C)c1C(=O)c1ccc(Cl)cc1,inactive
10,NCCNCCNCCN,inactive
11,Cc1cc2nc3c(=O)[nH]c(=O)nc-3n(C[C@H](O)[C@H](O)[C@H](O)CO)c2cc1C,inactive
12,O=C1O[C@H]([C@@H](O)CO)C(O)=C1O,inactive
